Experimental data: PubChem BioAssay (EPA / NIEHS)
Calls of active or inactive are those of the source. How the source made its calls: active means hit-call score of the fitted dose curve at least 0.9, where 1 is the maximum; inconclusive means response in the unintended direction; inactive means score below 0.9.

test system: DIO3 (gene 1735); experiment: CCTE_GLTED_hDIO3: CCTE's human Deiodinase 3 (DIO3) Inhibition Assay, Great Lakes Toxicology and Ecology Division (GLTED) Lab (AID 2284055);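 on AC50: potency is for inhibition seen as loss of released iodide signal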
Method: CCTE_GLTED_hDIO3 is a cell-free, single-readout assay designed to test the inhibitory activity of chemicals toward human iodothyronine Deiodinase type 3 (DIO3) enzyme. Enzyme is incubated in presence of test chemical for 3 hours during which uninhibited enzyme liberates free iodide from substrate. Free iodide is measured in a second step using the Sandell-Kolthoff method.CCTE_GLTED_hDIO3 is the assay component measured from the CCTE_GLTED_hDIO3 assay. It is designed to make measurements of enzyme activity, a form of enzyme reporter, as detected with absorbance signals by spectrophotometry.Data from the assay component CCTE_GLTED_hDIO3 was analyzed into 1 assay endpoint. This assay endpoint, CCTE_GLTED_hDIO3, was analyzed in the positive analysis fitting direction relative to DMSO as the negative control and baseline of activity. Using a type of enzyme reporter, loss-of-signal activity can be used to understand changes in the enzymatic activity as they relate to the gene DIO3. Furthermore, this assay endpoint can be referred to as a primary readout, because the performed assay has only produced 1 assay endpoint. To generalize the intended target to other relatable targets, this assay endpoint is annotated to the 'deiodinase' intended target family, where the subfamily is 'deiodinase Type 3'.
[…] assay, developed at Great Lakes Toxicology and Ecology Division (GLTED) within the EPA's Center for Computational Toxicology and Exposure (CCTE), is designed to test the chemicals' ability to inhibit DIO3. Assay uses human deiodinase type 3 (DIO3) enzyme produced with adenovirus expression system. Assay is based on iodide release measured by the Sandell-Kolthoff method and is run in 96-well plate format with assay plates run in triplicate (n=3). The method used for the deiodinase assay was largely based on Renko et al. (2012, 2015). These works describe the utilization of the SK reaction to measure deiodinase-liberated iodide in a 96-well-plate format. The SK reaction is based on the reduction of the yellow-colored cerium IV to the non-colored cerium III by arsenic, with the rate of this reaction increased in the presence of iodide in a concentration-dependent manner (Sandell and Kolthoff, 1937). Iodinated test chemicals can interfere as competitive inhibitors, or if the stock chemical has contaminating free-iodide present. Other chemicals, e.g.: nitrite, iron, and thiocyanate can interfere with the Sandell-Kolthoff reaction (see Sandell and Kolthoff, 1937).

Compound	AC50	outcome
CCC(=C(c1ccc(O)cc1)c1ccc(OCCN(C)C)cc1)c1ccccc1	58.4 µM (active)	
CCCCCCCCCCCCCC[N+](C)(C)C	7.85 µM (active)	
CCCCCCCCCCCCc1ccccc1S(=O)(=O)O	40 µM (active)	
CC(C)(C)c1ccc(O)c(C(C)(C)C)c1	96.5 µM (active)	
ClC1=C(Cl)C(Cl)(Cl)C(Cl)=C1Cl	3.14 µM (active)	
CC(=O)NC1(c2cccc(F)c2)CCN(CC[C@@]2(c3ccc(Cl)c(Cl)c3)CN(c3ccccc3)C(=O)CO2)CC1		inactive
CCCCCCCCCCCCN1CCCC1=O	87.8 µM (active)	
Cc1oc(-c2ccccc2)nc1CCOc1ccc(C[C@H](Nc2ccccc2C(=O)c2ccccc2)C(=O)O)cc1	67.5 µM (active)	
c1ccc2cc3c(ccc4ccccc43)cc2c1	65.8 µM (active)	
CN1CCN(c2ccccc2/C=C2\SCCN(c3ccc(Cl)c(Cl)c3)C2=O)CC1		inactive
NC(=O)N(O)[C@@H]1C=C[C@H](Oc2cccc(Oc3ccc(F)cc3)c2)C1	30.5 µM (active)	
CC1=C(/C=C/C(C)=C/C=C/C(C)=C/C(=O)O)C(C)(C)CCC1	34.7 µM (active)	
